From the antibiotic and cytotoxicity screens of Wong et al. (2023)
Among all 39,000 compounds or so, about 500 (1.3%) were called active. The sample holds actives, similar compounds and a random draw of the others, so the mix is not that of the screen.

What follows are compounds tested on S. aureus RN4220 (assay: growth inhibition call (relative growth <= 0.2)). Conditions: 50 µM.

| SMILES | growth inhibition call |
| --- | --- |
| O=C1CCCNc2ccc(Cl)cc21 | inactive |
| O=C(C[C@H]1CC[C@@H]2[C@H](COC[C@@H](O)CN2C(=O)Nc2ccc(C(F)(F)F)cc2)O1)NCc1ccncn1 | inactive |
| CCOC(=O)c1ccc(N2NC(=O)/C(=C/c3ccc([N+](=O)[O-])o3)C2=O)cc1 | inactive |
| CC=CC1=C(C(=O)O)N2C(=O)C(NC(=O)C(N)c3ccc(O)cc3)C2SC1 (stereo unspecified) | inactive |
| C[C@H](CO)N1C[C@H](C)[C@@H](CN(C)Cc2ccc(Oc3ccccc3)cc2)Oc2ccc(NS(=O)(=O)c3ccc(F)cc3)cc2C1=O | inactive |
| CC(C)NC(=O)Nc1ccc2c(c1)C(=O)N([C@@H](C)CO)C[C@H](C)[C@@H](CN(C)Cc1ccccc1)OCCCC[C@H](C)O2 | inactive |
| CN[C@@H]1[C@H](O[C@H]2[C@H](O[C@H]3[C@H](O)[C@@H](O)[C@H](NC(=N)N)[C@@H](O)[C@@H]3NC(=N)N)O[C@@H](C)[C@]2(O)C=O)O[C@@H](CO)[C@H](O)[C@H]1O | inactive |
| C=CC[C@@H](CC(=O)NCCO)C(=O)NC[C@@H](OC(=O)[C@@H](CC=C)CC(=O)OC(C)(C)C)c1ccccc1 | inactive |
| COc1cc(/C=C/c2cc(/C=C/c3ccc(O)c(OC)c3)n(Cc3ccc4c(c3)OCO4)c(=S)n2)ccc1O | inactive |
| N#C/C(=C\c1ccc(C(F)(F)F)cc1)c1c[nH]c2ccccc12 | inactive |
| COC(=O)c1ccc2c(c1)no[n+]2[O-] | inactive |
| Cc1ccc(S(=O)(=O)N(C)C[C@H]2OCCCC[C@H](C)Oc3ccc(NC(=O)NC4CCCCC4)cc3C(=O)N([C@H](C)CO)C[C@@H]2C)cc1 | inactive |
| Cc1noc(C)c1NC(=O)Nc1ccc2c(c1)C(=O)N([C@@H](C)CO)C[C@H](C)[C@H](CN(C)C(=O)NC1CCCCC1)OCCCC[C@@H](C)O2 | inactive |
| COc1cc([C@@H]2c3cc4c(cc3[C@@H](O[C@@H]3O[C@@H]5CO[C@@H](C)O[C@H]5[C@H](O)[C@H]3O)[C@H]3COC(=O)[C@H]23)OCO4)cc(OC)c1O | active |
| Cc1ccc(S(=O)(=O)N(C)C[C@H]2Oc3c(NC(=O)Nc4ccc(C(F)(F)F)cc4)cccc3C(=O)N([C@H](C)CO)C[C@H]2C)cc1 | inactive |
| Cc1sc(Nc2ccccc2)nc1-c1ccc(Cl)cc1 | inactive |
| O=C(C[C@@H]1CC[C@@H]2[C@H](COC[C@H](O)CN2C(=O)Nc2cc(Cl)cc(Cl)c2)O1)N1CCOCC1 | active |
| CO[C@H](CN(C)S(=O)(=O)c1cn(C)cn1)[C@H](C)CN(C(=O)Nc1ccc(C(F)(F)F)cc1)[C@@H](C)CO | active |
| CO[C@H](CN(C)C(=O)Nc1ccc(C(F)(F)F)cc1)[C@@H](C)CN(Cc1ccccc1Cl)[C@@H](C)CO | inactive |
| COc1ccc(NC(=O)Nc2ccc3c(c2)C(=O)N([C@H](C)CO)C[C@@H](C)[C@H](CN(C)CC2CC2)OCCCC[C@@H](C)O3)cc1 | inactive |
